# Source: the supplement of paper PMC7156485
# ± gives the standard deviation of the averaged measurements.
# Tested on: HCC1569
# Test: cell number relative to DMSO (% of DMSO); higher = more cells (less growth inhibition / toxicity)
# Conditions: concentration: 10 µM; 24 h
# How it was run: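 Compounds were applied at 10 µM for 24 h at 37 °C, in triplicate, to HCC1569 and TDF cells. The cells were then fixed and stained for H1.0, and nuclei were counterstained with DAPI. Nuclear H1.0 intensity or cell number is reported relative to the plate control as a percent, taking the median of replicates. Smoothing for positional effects was applied to HCC1569 values only.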
# 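Also: TDF denotes transformed human dermal fibroblasts of mesenchymal origin.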
row,SMILES,cell number
1,COc1ccc(-c2cc(=O)c3c(O)cc(OC4OC(COC5OC(C)C(O)C(O)C5O)C(O)C(O)C4O)cc3o2)cc1O (configuration not stated) [Diosmin],104
2,CC1C(=O)OC2C(O)C34C5CC(C(C)(C)C)C36C(OC(=O)C6O)OC4(C(=O)O5)C12O (configuration not stated) [Ginkgolide B],104
3,"O=C(O)c1cc(=O)c2c(Cl)cc(Cl)cc2[nH]1 [5,7-Dichlorokynurenic acid]",102
4,CCCn1cnc2c1c(=O)n(CCCCC(C)=O)c(=O)n2C [Propentofylline],104
5,CC(NC(=O)CCc1nc(=O)c2ccccc2[nH]1)c1ccccc1 (configuration not stated),103
6,COc1cc(C(O)CO)ccc1OS(=O)(=O)[O-].[K+] (configuration not stated) [MHPG sulfate potassium],102
7,CC1=C(C)C(=O)C(CCCCC#CCCCC#CCO)=C(C)C1=O,99.09 ± 0.2
8,CS(=O)(=O)O.Cc1ccc(N(CC2=NCCN2)c2cccc(O)c2)cc1 [Phentolamine mesylate],99
9,CC(O)CCCC(O)C=CC1C(O)CC(=O)C1CC=CCCCC(=O)O [19(R)-Hydroxy-prostaglandin E2],98.1
10,CCn1cc(C(=O)O)c(=O)c2ccc(Cc3ccccc3)nc21 [Amfonelic acid],101
11,Cl.OC(CCN1CCCCC1)(c1ccccc1)C1CCCCC1 (configuration not stated) [Trihexyphenidyl hydrochloride],103
12,CCCCCC=CCC=CCCCCCCCC(=O)NCC(=O)O [N-Linoleoylglycine],105
13,COc1cc2nc(N3CCN(C(=O)c4ccco4)CC3)nc(N)c2cc1OC.Cl [Prazosin hydrochloride],91.9
14,CN1CCN(C2=Nc3ccccc3Oc3ccc(Cl)cc32)CC1.O=C(O)CCC(=O)O [Loxapine succinate],101
15,CC1(C)OC2CC3C4CC(F)C5=CC(=O)C=CC5(C)C4(F)C(O)CC3(C)C2(C(=O)CO)O1 (configuration not stated) [Fluocinolone acetonide],101
16,COc1cc(O)c2c(c1)oc(=O)c1c3cc(O)c(O)cc3oc21 [Wedelolactone],91.7

row,SMILES,cell number
1,"Cc1ccc(Cl)c(Nc2ccccc2C(=O)[O-])c1Cl.[Na+] [sodium 2-(2,6-dichloro-3-methylanilino)benzoate]",99.4
2,"CCCCCC=CCC1OC1CC=CCC=CCCCC(=O)O (configuration not stated) [11,12-Epoxyeicosatrienoic acid]",104
3,COc1cc2nccc(Oc3ccc(NC(=O)NC4CC4)c(Cl)c3)c2cc1C(N)=O,83.8
4,COc1cc2ncnc(Sc3nnc(C)s3)c2cc1OC,63.3
5,Nc1ccc(CCNc2ncnc3c2ncn3C2OC(CO)C(O)C2O)cc1 (configuration not stated) [N6-2-(4-Aminophenyl)ethyladenosine],101
6,Cc1c[nH]c(C=C2C(=O)Nc3ccccc32)c1CCC(=O)O,101
7,CCCCCCCCCCCCCCCCOCC(COCC(F)(F)F)OP(=O)([O-])OC.[Li+] (configuration not stated),102
8,COCC(=O)OC1(CCN(C)CCCc2nc3ccccc3[nH]2)CCc2cc(F)ccc2C1C(C)C.Cl.Cl (configuration not stated) [Mibefradil dihydrochloride],84.2
9,CCCC(CCC)C(=O)NO [N-hydroxy-2-propylpentanamide],100
10,"CCCCCCCC(=O)OCC(CO)OC(=O)CCCCCCC (configuration not stated) [1,2-Dioctanoyl-SN-glycerol]",98.8
11,Nc1nc(OCc2ccccc2)c2[nH]cnc2n1 [O6-benzylguanine],102
12,NCC1OC(OC2C(N)CC(N)C(OC3OC(CO)C(O)C(N)C3O)C2O)C(N)CC1O (configuration not stated) [Tobramycin (free base)],103
13,"COc1cc2c3cc1Oc1cc(ccc1O)CC1c4c(cc(OC)c(O)c4Oc4ccc(cc4)CC3N(C)CC2)CC[N+]1(C)C.Cl.[Cl-] (single isomer, unassigned; (+)) [(+)-Tubocuraraine chloride]",108
14,CN1C2CCC1CC(OC(c1ccccc1)c1ccccc1)C2.CS(=O)(=O)O (configuration not stated) [Benztropine mesylate],97.2
15,CCCCCCCCC=CCCCCCCCCOCC(COP(=O)([O-])OCC[N+](C)(C)C)OC(C)=O (configuration not stated),101
16,"NC(=O)c1ccc(-c2nc(-c3ccc4c(c3)OCCO4)c(-c3ccccn3)[nH]2)cc1 [Casein Kinase I Inhibitor, D4476]",92.2
